Source: PubChem BioAssay (National Center for Advancing Translational Sciences (NCATS))
Marburg entry inh: blocks Marburg virus binding to or entry into cells. actives 1.8% (n = 300,000). AID 540276. Potency, µM (series often up to 37.8 µM), inactives show at the top dose activity change, negative = inhibition, hits mostly inhibitors. Marburg virus pseudotyped entry inhibition, cell reporter; calls by dose curve; tested in HEK293 cells
LASV entry inh: Lassa virus entry inhibition. Lassa virus pseudotype entry inhibition, cell reporter. Potency, µM (top dose mostly 37.9 µM), inactives show top-dose activity change, negative = inhibition, most hits filed as inhibitors. actives 1.2% (n = 300,000); calls by dose curve; tested in HEK293 cells; further: nearly all actives have a fitted effect of over 50% in size
VACV Venus inh: vaccinia inhibition (Venus reporter) | Vaccinia virus Venus reporter expression, fluorescence | AID 720580 | actives 0.46% (n = 330,000) | Potency, µM (doses to about 36.5 µM), for the others: at the highest dose activity change, negative = inhibition, most hits filed as inhibitors; calls by dose curve; tested in A549 cells; further: nearly all actives have a fitted effect of over 30% in size
HCV inhibitor: inhibitors of hepatitis C virus infection | Huh7.5.1 HCVcc-Cre infection, luciferase reporter, 44 h | Potency, µM (series often up to 41.8 µM), for inactives: at the top dose activity change, negative = inhibition, usual class: inhibitors | actives 3.4% (n = 340,000) | AID 651820; active means well fitted inhibition curve with a large enough effect; inconclusive means small, poorly fitted or top-dose-only effect, or another doubt; inactive means no such curve, though single readings can be large or run the other way
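Cells (1,000/well) were plated 4 h before compound, then infected with HCVcc-Cre virus (~0.5 moi). After 44 h further culture, infection was read as luciferase luminescence following a 15 min substrate incubation at room temperature.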
Vaccinia mCherry: vaccinia inhibition (mCherry reporter) | Vaccinia virus mCherry reporter infection, fluorescence | Potency, µM (top dose mostly 36.5 µM), without a hit: top-dose activity change, negative = inhibition, hits mostly inhibitors | actives 0.63% (n = 310,000) | AID 720579; calls by dose curve; tested in A549 cells; further: nearly all actives have a fitted effect of over 35% in size
FMDV inh: antivirals against foot and mouth disease virus; Potency, µM (series often up to 57.9 µM), without a hit: top-dose activity change, negative = inhibition, usual class: inhibitors; actives 1.2% (n = 410,000); FMDV antiviral cell-based qHTS; AID 1159524; calls by dose curve; tested in HEK293T cells; further: read-out not given here; nearly all actives have a fitted effect of over 45% in size
An asterisk follows results filed as active; i = inactive; ? = inconclusive; . = no result shown; + = active, no number; [ ] = another dose, or the depositor's remark. Shown are actives, neighbours in structure and some others; about 5.3% of the full set was active somewhere. On the % scale 0 is the no-effect control and ±100 the full control effect; potency means the concentration at half of the fitted maximal effect.

SMILES | Marburg entry inh | LASV entry inh | VACV Venus inh | HCV inhibitor | Vaccinia mCherry | FMDV inh
CC1CCc2nc(NC(=O)c3ccco3)sc2C1 (stereo not given) | 1.3µM* | 0.28µM* | ? | ? | -11% | -90%
COc1ccc(CCNC(=O)c2cc3c(=O)n4ccccc4nc3n(CCN3CCOCC3)c2=N)cc1 | 2.8µM* | ? | -9% | ? | -3% | -25%
COc1ccc(Oc2c(Cl)cnn(-c3ccc(Cl)c(Cl)c3)c2=O)cc1 | ? | ? | -29% | ? | . | 28µM*
CCCOc1ccc(/C=N/Nc2ccccc2[N+](=O)[O-])c(O)c1 | 4.5µM* | 2.8µM* | -2% | 11% | -14% | 11µM*
O=C1C(Br)=C(c2ccccc2)C(c2ccccc2)=C1c1ccccc1 | ? | ? | -10% | 6.3µM* | -7% | 3.5µM*
CC(=O)c1cccc(NC(=O)COC(=O)c2ccccc2OCc2cccc(Br)c2)c1 | . | . | -10% | . | -20% | .
CN(Cc1ccccc1)c1nc2c(c(=O)n(C)c(=O)n2C)n1CCCc1ccccc1 | ? | 13µM* | -17% | ? | -15% | ?
COc1ccc(CCNC(=O)Cn2cc(C(=O)c3ccc(Cl)cc3)c(=O)c3ccc(C)nc32)cc1OC | . | -3%[46.1 µM] | -2% | . | -13% | -20%
CSc1nn(Cc2cccc(F)c2)c(N(C(C)=O)C(C)=O)c1S(=O)(=O)c1ccccc1 | -19%[46.1 µM] | ? | -23% | . | ? | -3%
CC(=O)Nc1ccc(-n2c(=O)c3ccccc3c3ccccc3c2=O)cc1 | -9% | ? | -15% | 2% | -8% | 28µM*
CCOC(=O)[C@]12Cc3ccc(C)cc3[C@H]1N(C1CCCCC1)C(=O)c1cc(OC)ccc12 | . | . | ? | . | ? | 28µM*
Cc1ccccc1-n1nc(CSc2nc3ccccc3[nH]2)c(-c2ccccc2)c1N | ? | ? | -17% | ? | -11% | ?
Cc1ccc(NC(=O)CCN2CCN(C/C=C/c3ccccc3)CC2)cc1 | 8.9µM* | -30% | ? | ? | . | ?
CN1CCN(C(c2ccc(F)cc2)c2ccc3cccnc3c2O)CC1 (stereo not given) | . | . | . | 10% | . | -4%
O=C(CCn1c(=O)[nH]c2ccccc21)NCC1Cc2cc(Cl)cc(-c3ccncc3)c2O1 (stereo not given) | . | . | -17% | . | i | -9%
O=C(O)c1ccc(-n2c(=O)c3ccccc3c3ccccc3c2=O)cc1 | -4%[46.1 µM] | 4%[46.1 µM] | -14% | 8% | -1% | 35µM*
O=C(N/N=C1\C[C@@H](O)[C@@H](O)[C@@H]2[C@@H]3C(=O)N(C[C@@H]4CCCO4)C(=O)[C@@H]3CC[C@@H]12)OCc1ccccc1 | -5%[14.2 µM] | . | . | . | . | .
C/C=C(/C(=C/C)c1ccc(O)cc1)c1ccc(O)cc1 | -30% | 26µM* | -21% | -21%[8.37 µM] | -1% | ?
Cc1ccc(NC(=O)Cc2nc(COC(=O)c3c(F)cccc3Cl)cs2)cc1 | -12%[46.1 µM] | 2% | -13% | 8.9µM* | ? | -23%
CCC(=O)c1ccc(OC)c(OC)c1OCc1ccccc1 | -10% | 0% | -7% | 23% | -6% | -19%
Cc1cc(C)c2c(N)c3cccc(C)c3nc2n1 | 3.7µM* | ? | 10µM* | 13µM* | 10µM* | -12%
CN(C)c1ccc(/C=C2\C=Cc3ccccc32)cc1N | . | . | -13% | . | i | .
COc1ccnc(N2CCN(c3ccc(Cl)cc3)CC2)c1C#N | -2% | -27% | -9% | 32µM* | -15% | ?
CN(CC(=O)Nc1cc(S(=O)(=O)N2CCCC2)ccc1Cl)Cc1cccs1 | . | . | . | 6.3µM* | . | -4%
c1cc(Nc2ncnc3sccc23)cc(-c2nnc3n2CCCCC3)c1 | 2% | 2% | . | 10µM* | . | -23%
SMILES | Marburg entry inh | LASV entry inh | VACV Venus inh | HCV inhibitor | Vaccinia mCherry | FMDV inh
COc1ccc(CCNC(=O)c2ccc(CS(=O)(=O)c3ccc(C)cc3)o2)cc1OC | ? | ? | -8% | 14µM* | i | 32µM*
CNC(=S)NCCCCc1cnc[nH]1 | . | . | . | . | . | -16%
CSc1ccccc1-c1nnc(-c2ccccc2)o1 | -8% | -29% | -5% | 8.9µM* | . | -12%
O=C(Nc1ccc(F)cc1)c1ccc(-n2cnnc2)cc1 | . | 11%[46.1 µM] | -9% | . | -9% | 0%
Cc1ccc(Cn2c(C(C)Nc3nc(-c4ccc(F)cc4)cs3)nc3cc(C(=O)NCCCO)ccc32)cc1 (stereo not given) | . | . | -21% | ? | -25% | -5%
COc1ccc(-c2nc3cnc(N(C)C)nc3n(CCC#N)c2=O)cc1 | . | . | . | . | . | -4%
Cc1cc(C(=O)NC2CCCc3c2cnn3-c2ccc(C(C)(C)C)cc2)n[nH]1 (stereo not given) | . | . | . | 11µM* | . | ?
COc1ccc(CCNC(=O)c2cccc(S(=O)(=O)N3CCc4ccccc4C3)c2)cc1 | . | . | . | 14µM* | . | ?
COCCN1C(=O)NC(c2cccc(F)c2)C(C(C)=O)=C1C (stereo not given) | -6%[14.2 µM] | . | . | . | . | .
CCn1nc(-c2ccc(C)cc2)nc2c(=O)n(C)c(=O)nc1-2 | . | . | 3.2µM* | . | 2.5µM* | .
Cc1ccc(C(=O)N(Cc2cc3cccc(C)c3nc2N(C)C)CC2CCCO2)cc1 (stereo not given) | . | . | 0% | . | -3% | -5%
OC[C@H]1OC(O)[C@H](O)[C@@H]1O (stereo not given in full) | . | . | -13% | 10% | i | -3%
Cc1ccc(-c2nc(Nc3ccc(O)cc3)c3ccccc3n2)cc1 | ? | ? | -26% | 7.1µM* | ? | 35%
O=C(c1ccoc1)N1CCOc2ccc(CN3CCC(Oc4cccnc4)CC3)cc2C1 | . | . | 11% | . | -7% | 1%
ON=C(CCc1ccccc1)c1ccccc1 | -5% | ? | -13% | 14% | -16% | 30%
CCCn1c(SCC(=O)Nc2ccc(S(=O)(=O)N3CCOCC3)cc2)n[nH]c1=O | . | . | -6% | . | -3% | -24%
COc1ccc(NC(=O)CSc2c3c(nc4ccc(Cl)cc24)CCCC3)cc1Cl | -4%[46.1 µM] | 8%[46.1 µM] | -17% | . | -13% | ?
CCOC(=O)CC(NC(=O)CCc1c(C)nc2cc(-c3ccccc3)nn2c1C)c1ccc(C)cc1 (stereo not given) | ? | -27%[46.1 µM] | -23% | . | i | -13%
COc1ccc(-c2cccc(-c3cc(=O)oc4ccc(C(C)(C)C)cc34)c2)cc1 | . | . | -18% | 1% | -8% | ?
Cc1oc2c(c(=O)c1C)C(=O)CC(c1ccccc1)C2 (stereo not given) | -20% | ? | -13% | 5% | . | -28%
C/C=C/c1ccc(OCCCCN(C)Cc2ccccc2)c(OC)c1 | . | . | . | 11µM* | . | -24%
CN(C)NC(=S)Nc1cccc(C(F)(F)F)c1 | 19%[46.1 µM] | 3% | -11% | -1% | -3% | -19%
CCN1CCN(CCNC(=O)C2CCCN(Cc3nc(-c4cccc(Cl)c4)oc3C)C2)CC1 (stereo not given) | -1% | . | -7% | 10µM* | -11% | 0%
O=c1c(N=Nc2ccc(O)cc2)c(-c2ccccc2)[nH]n1-c1ccc([N+](=O)[O-])cc1 | 2% | -18% | -9% | ? | -4% | -21%
